The structures appear in SMILES notation. “And” between values parts separate entries of the source, which are not always exact repeats. Identical values can stand only once. For part of these data: Potency and affinity values are given separately. The source made the active and inactive calls. Unless noted, the rule behind the calls is not given here.

For orientation: inhibition means the drop in the measured response relative to a control, in per cent. What is called viability is a read-out of living cells in per cent, often relative to untreated cells.

A short description of experiment [1]: polyglutamine-triggered caspase-3 activation inhibitors, cell-based (AID 1583). The following applies: polyglutamine-induced caspase-3 activation, cell assay; stronger effect = higher value;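 tested at 10 µM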.
A short description of experiment [2]: suppressors of polyQ aggregation in yeast, 75Q-TubU reporter (AID 1593). The following applies: Yeast 75Q polyglutamine aggregation reporter.
The nature of experiment [3]: rescue of polyQ-huntingtin neuronal dysfunction in worms, whole organism, C. elegans mechanosensory neurons, N-terminal huntingtin (AID 1599). To be noted: touch response, stronger effect = higher value.
A short description of experiment [4]: inhibitors of mitochondrial cytochrome c release, biochemical, purified mitochondria (AID 1603).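 Note: mouse liver mitochondria challenged with calcium chloride; signal normalized to the plate average as 100%.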 The following applies: stronger effect = lower value.
The nature of experiment [5]: inhibitors of polyQ protein aggregation (AID 1604). To be noted: polyglutamine-induced protein aggregation inhibition assay; stronger effect = higher value; tested at 2.5 µM.
Experiment [6] can be described thus: enhancers of glutamate uptake in motor neurons, MN-1 cell line (AID 1612).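 Note: tested at 1 µM final; 0% = mean of DMSO vehicle wells on each plate; positive means more glutamate uptake than control and negative means less.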 To be noted: MN-1 motor neuron cells, stronger effect = higher value.
Experiment [7] can be described thus: suppressors of polyglutamine aggregation in yeast, 75Q-TubH (AID 1616). The following applies: S. cerevisiae 75Q-TubH polyglutamine aggregation suppression; stronger effect = higher value.
Experiment [8] can be described thus: hESC survival regulators, cell-based (AID 493140).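 Note: cells exposed to compounds for four days before counting.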 To be noted: human embryonic stem cell survival screen; stronger effect = higher value.
Experiment [9] can be described thus: Cy5 fluorescence interference with SSB-bound oligo, artefact control for HCV NS3 helicase inhibitor project, biochemical, NIH Clinical Collection, E. coli SSB (AID 743268).
The subject of experiment [10] is Hepatitis C virus NS3 helicase. The experiment can be described thus: HCV NS3 helicase inhibitors, primary screen, biochemical, fluorescence polarization, NIH Clinical Collection (AID 743270). The following applies: NS3 helicase binding to Cy5-dT15 DNA, stronger effect = higher value, concentration not given here.
For experiment [11], the target named is Single-stranded DNA-binding protein (Escherichia coli (strain K12)) (UniProt P0AGE0). The experiment in a line: E. coli SSB displacement from DNA, counter-screen for HCV NS3 helicase inhibitor project, biochemical, fluorescence polarization, NIH Clinical Collection (AID 743271; in the data active = inhibition above about 28%). The following applies: stronger effect = higher value, concentration not given here. (Counterscreens check selectivity or assay interference.)

The nature of experiment [12]: fluorescence interference in NS3h assay format, artefact control for HCV NS3 helicase inhibitor project, biochemical, NIH Clinical Collection (AID 743272).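 Note: HCV NS3 helicase with a Cy5 labelled single stranded DNA probe.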 The following applies: fluorescence interference counterscreen, stronger effect = lower value.
Experiment [13] is described as follows: modulation of C. elegans fzo-1 (AID 1259413).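 Note: fzo-1 mutant C. elegans worms in liquid wells.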 The following applies: C. elegans fzo-1 modulator screen, mean read-out; stronger effect = higher value.
Experiment [14] is described as follows: viability rescue of complex I mutant cybrids, primary screen, cell-based, galactose medium, ATP luminescence (AID 1645843;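 active = z-score of at least 1.8 in each of two replicates, scored against plate mean and spread of sample wells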;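 note: positive z means more ATP and so rescue of galactose-driven cybrid death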). The following applies: complex I mutant cybrid cells, 72 h, stronger effect = higher value.
A further experiment concerns F380Y/beta1. The experiment can be described thus: modulators of BK channel variants, profiling panel, selectivity assay, cell-based, U2OS BacMam, thallium flux, beta subunits (AID 1259406;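 active = thallium flux through the channel raised or lowered by more than 3 SD from vehicle-only wells, actives on both sides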;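 note: initial slope of Thallos dye fluorescence rise after thallium is added; log ratio against the mean of 0.3% DMSO vehicle wells on the same plate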). The following applies: at 30 µM.
The subject of the next experiment is F380Y/beta4. The description is as above. To be noted: at 30 µM.
Another experiment has as its system R275C/beta4. Described as above. To be noted: at 30 µM.
For the next experiment, the system named is R275C/Slo1WT/beta2. The description is as above. To be noted: at 30 µM.
Experiment [15] in a line: liver-stage malaria parasite growth inhibition, primary screen, cell-based, HepG2, luciferase luminescence, HepG2 viability (AID 624349; in the data active = parasite load remaining mostly below about 12%, no sharp cut-off; inactive = mostly above about 10%;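 note: 100% = mean of DMSO negative control wells on the same plate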). To be noted: P. berghei liver stage in HepG2, luciferase luminescence, concentration not given here; parasite load remaining: stronger effect = lower value; viability: measured here: HepG2 viability without parasites.

As to `CC(C)[N+](C)(CCOC(=O)C1c2ccccc2Oc2ccccc21)C(C)C`, the inhibition in [1] is 8.5%; in experiment [10], -1.36% (inactive); in [11], 0.29% (inactive). Also, the score in experiment [2] is 0.96. In addition, in [3], the rescue above control amounted to 2.24. The cytochrome c release ratio in [4] was found to be 0.77. For the same compound, in experiment [5], the inhibition of aggregation is 58.5%. For the same compound, the glutamate uptake change in experiment [6] is -0.12%. In addition, the aggregation suppression score in experiment [7] came out at 1.09. Also, in experiment [8], the survival was 4.92 (inactive). The fluorescence ratio in experiment [9] is 1.03 (inactive); in [12], 0.96 (inactive). Moreover, in experiment [13], the mean signal is 251 (inactive). Moreover, the z-score in experiment [14] is 0.295 (inactive) and 0.02 (inactive). In addition, the log fold change Tl+ flux with F380Y/beta1 was -0.0699 (inactive); in the experiment with F380Y/beta4 it was -0.0221 (inactive); in the experiment on R275C/beta4 it was -0.0395 (inactive); in the experiment on R275C/Slo1WT/beta2, -0.0246 (inactive).
As to `CCN(CC)CCOC(=O)c1ccc(N)cc1`, the inhibition in experiment [1] was 9.09%; in [10], -3.18% (inactive); in experiment [11], 0.29% (inactive). In experiment [2], this compound returned a score of 1.48. For the same compound, the rescue above control in experiment [3] was -15. Further, the cytochrome c release ratio in experiment [4] stood at 1.16. Besides, in experiment [5], the inhibition of aggregation turned out to be 23.9%. For the same compound, the glutamate uptake change in experiment [6] stood at 22.4%. For the same compound, in experiment [7], the aggregation suppression score came out at 1.46. Besides, in experiment [8], the survival is 15.7 (inactive). The fluorescence ratio in experiment [9] was 1.06 (inactive); in experiment [12] it was 0.92 (inactive). For the same compound, the mean signal in experiment [13] is 231 (inactive). Also, in [14], the z-score was 0.17 (inactive) and -0.015 (inactive). Also, the log fold change Tl+ flux in the experiment on F380Y/beta1 is -0.0732 (inactive); in the experiment on F380Y/beta4 it was 0.0148 (inactive); in the experiment on R275C/beta4, -0.0586 (inactive); in the experiment on R275C/Slo1WT/beta2 it was -0.013 (inactive).
Turning to `NCC(=O)CCC(=O)O`, the parasite load remaining in [15] was 63.7% (inactive) and 161% (inactive) and 53.4% (inactive). Further, the viability in experiment [15] is 95.6% and 83.2% and 165%. Besides, the fluorescence ratio in [9] is 1.05 (inactive); in experiment [12], 1.02 (inactive). The values for the inhibition in [10] and in experiment [11] were -2.27% (inactive) and -0.48% (inactive), respectively. Also, the mean signal in experiment [13] was 245 (inactive). Besides, the z-score in experiment [14] was 0.925 (inactive). The log fold change Tl+ flux with F380Y/beta1 is -0.00533 (inactive); with F380Y/beta4, 0.0148 (inactive); with R275C/beta4 it was -0.0959 (inactive); in the experiment with R275C/Slo1WT/beta2, -0.117 (active).
For `Cc1ccc(S(=O)(=O)NC(=O)NN2CCCCCC2)cc1`, the figures for the inhibition in experiment [1], in experiment [10] and in experiment [11] were -0.98%, -2.27% (inactive) and -2.76% (inactive), respectively. This compound also returned a score in [2] of 1.2. The compound further displayed a rescue above control in [3] of 1.05. Moreover, in experiment [4], the cytochrome c release ratio came to 1.07. In addition, the inhibition of aggregation in [5] was found to be 69.7%. Besides, the glutamate uptake change in experiment [6] was found to be 14.9%. Besides, the aggregation suppression score in [7] came out at 0.918. For the same compound, the survival in experiment [8] is 3.17 (inactive). For the same compound, the values for the fluorescence ratio in experiment [9] and in [12] were 1.04 (inactive) and 1 (inactive), respectively. Moreover, the mean signal in experiment [13] was 286 (inactive). Further, the z-score in [14] is 0.415 (inactive) and 0.635 (inactive) and 0.49 (inactive). Moreover, the log fold change Tl+ flux in the experiment on F380Y/beta1 was 0.00805 (inactive); in the experiment with F380Y/beta4, -0.0504 (inactive); with R275C/beta4, 0.0645 (inactive); with R275C/Slo1WT/beta2, -0.0145 (inactive).
Regarding `CC(=O)Nc1nnc(S(N)(=O)=O)s1`, the inhibition in [1] is 12.8%; in [10], -1.36% (inactive); in [11], -2% (inactive). Further, in experiment [2], the score came out at 1.01. For the same compound, the rescue above control in experiment [3] came out at 21.8. Also, the cytochrome c release ratio in experiment [4] was found to be 0.85. Further, the inhibition of aggregation in [5] was -6.35%. Also, the glutamate uptake change in [6] is 5.19%. Also, the aggregation suppression score in [7] was found to be 1.12. For the same compound, in experiment [8], the survival was 10.5 (inactive). Further, the fluorescence ratio in experiment [9] was 1.01 (inactive); in [12], 0.98 (inactive). Moreover, the mean signal in experiment [13] was 242 (inactive). For the same compound, in experiment [14], the z-score was 0.625 (inactive) and 0.37 (inactive). Moreover, the log fold change Tl+ flux in the experiment on F380Y/beta1 is 0.0405 (inactive); in the experiment with F380Y/beta4, 0.0426 (inactive); in the experiment on R275C/beta4, 0.00614 (inactive); in the experiment with R275C/Slo1WT/beta2 it was 0.0491 (inactive).

The values are drawn from PubChem BioAssay.
